In PubChem BioAssay (Tox21) one finds Potency, activity change, positive = activation and max response data, which are given here for seven compounds.

Test [1] in a line: qHTS assay to identify small molecule antagonists of the estrogen related receptor signaling pathway with the pleiotropic PPARgamma coactivator (PGC) from Tox21 10K library - cell viability counter screen (AID 1224840; active means well fitted cell-killing curve with a large enough effect in the repeat runs, not every such curve was filed as active; further: nearly all actives have a fitted effect of over 40% in size; further: potency means the concentration at half of the fitted maximal effect). The procedure, abridged:
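PGC/ERR cells (2,000/well) plated 6 h, then compound-treated for 17.5 h at 37 C. Viability measured by CellTiter-Fluor fluorescence after 30 min at 37 C, multiplexed with the pathway assay.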
(In qHTS, concentration-response curves come from the screen itself.)

Test [2] is described as follows: qHTS assay to identify small molecule antagonists of the estrogen related receptor signaling pathway with the pleiotropic PPARgamma coactivator (PGC) from Tox21 10K library (AID 1224841; call rule not given here; further: actives are mostly falling curves and most rising ones were filed inactive; nearly all actives have a fitted effect of over 50% in size). The essentials:
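PGC/ERR cell line, 2,000 cells/well, pre-incubated 6 hours at 37 C, then exposed to compounds for 18 hours at 37 C; luciferase read with One-Glo luminescence after 30 min at room temperature.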

For test [3], the target named is Thyrotropin receptor (Homo sapiens) (UniProt P16473). Kind of test: qHTS assay to identify small molecule agonists of the thyroid stimulating hormone receptor (TSHR) signaling pathway (AID 1224843; calls by dose curve; further: nearly all actives have a fitted effect of over 45% in size). The procedure, abridged: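 Steps: seed 800 TSHR-HEK293 cells per well; add test compound and hold 30 min at ambient temperature; dispense cAMP-d2 then anti-cAMP cryptate; incubate 1 h at ambient; measure fluorescence intensity.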

Test [4] can be described thus: qHTS assay to identify small molecule agonists of the hypoxia (HIF-1) signaling pathway - cell viability counter screen (AID 1224844; calls by dose curve; further: nearly all actives have a fitted effect of over 50% in size; further: potency means the concentration at half of the fitted maximal effect). The essentials:
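HRE-bla ME-180 cells, 2,000/well in 0.5% dialyzed FBS medium, treated 17 h at 37C with compounds. Viability read in the same wells as the bla reporter, by CellTiter-Glo luminescence after 30 min at room temperature.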

Test [5] in a line: qHTS assay to identify small molecule agonists of H2AX (AID 1224845; active means well fitted activation curve with a large enough effect in the signal ratio in the repeat runs, not every such curve was filed as active; the % refers to the signal ratio). The procedure, abridged: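 Wild-type CHO-K1 cells, plated overnight, exposed 3hr at 37C to 15 concentrations (0.76% DMSO final). Lysed, then HTRF anti-pH2AX (S139) cryptate and anti-H2AX-d2 antibodies, 24 hr room temperature; 665/620 nm emission read.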
A short description of test [6]: qHTS assay to identify small molecule agonists of the hypoxia (HIF-1) signaling pathway (AID 1224846; active means well fitted activation curve with a large enough effect in the signal ratio in the repeat runs, not every such curve was filed as active; the % refers to the signal ratio). The essentials:
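HRE-bla ME-180 beta-lactamase reporter cells in medium with 0.5% dialyzed FBS, pre-incubated 5 h then exposed to compounds 17 h at 37C, 5% CO2; reporter induction read with CCF4-AM FRET substrate.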

A short description of test [7]: qHTS assay to identify small molecule antagonists of the estrogen related receptor (ERR) signaling pathway from Tox21 library (AID 1224848). Further: nearly all actives have a fitted effect of over 50% in size. Further: potency means the concentration at half of the fitted maximal effect. The essentials: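 Luminescent reporter read-out (ONE-Glo) from NTP's ERR cell line after 18 h treatment at 37 C with DMSO-dissolved Tox21 compounds; cells pre-plated 6 h beforehand at 2,000 per well.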
Test [8] in a line: qHTS assay to identify small molecule agonists of the estrogen related receptor (ERR) signaling pathway from Tox21 library (AID 1224849; calls by dose curve; further: nearly all actives have a fitted effect of over 15% in size). To be noted: ERR reporter cell line, ONE-Glo luciferase, 18 h; at 92.4 µM (top of the series) unless noted. The essentials: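 ERR reporter cells (NTP line) pre-incubated 6 hours at 37 C, then exposed to compounds for 18 hours at 37 C. ONE-Glo luciferase luminescence was read after 30 minutes at room temperature.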

The nature of test [9]: qHTS RealTime-Glo MT Cell Viability Assay in HepG2 cells - 24 hour (AID 1224867). Further: nearly all actives have a fitted effect of over 50% in size. Further: potency means the concentration at half of the fitted maximal effect. The essentials:
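HepG2 cells (600/well) were dispensed with RealTime-Glo reagents, incubated 5 h at 37 °C, then treated with compounds in DMSO for up to 40 h. Nonlytic NanoLuc luminescence reflecting viable cells was read at each stated time point.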

Test [10] is described as follows: qHTS RealTime-Glo MT Cell Viability Assay in HEK293 cells - 32 hour (AID 1224868). Further: nearly all actives have a fitted effect of over 50% in size. Further: potency means the concentration at half of the fitted maximal effect. The essentials: (§1)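 HEK293 cells seeded with NanoLuc/prosubstrate reagent, rested 5 h at 37 C, then dosed and kept at 37 C up to 40 h. Nonlytic real-time luminescence from viable cells read at 0, 8, 16, 24, 32 and 40 h.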
Test [11] in a line: A CellTox Green Cytotoxicity Assay to monitor cytotoxicity in HEK293 cells - 0 hour (AID 1224869). Further: nearly all actives have a fitted effect of over 50% in size. The procedure, abridged:
(§2)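 HEK293 cells, 600/well, were preincubated 5 hours and then exposed to compounds at 37 C for up to 40 hours. A cell-impermeant cyanine dye staining dead-cell DNA was read by fluorescence at 0, 8, 16, 24, 32 and 40 h time points.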

A short description of test [12]: qHTS RealTime-Glo MT Cell Viability Assay in HepG2 cells - 40 hour (AID 1224870). Further: nearly all actives have a fitted effect of over 50% in size. Further: potency means the concentration at half of the fitted maximal effect. The essentials: (§3)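 HepG2 cells (600/well) mixed with RealTime-Glo MT reagent, settled 5 h at 37 C/5% CO2 before compound addition. Nonlytic NanoLuc luminescence from viable-cell prosubstrate reduction read repeatedly during 40 h treatment at 37 C.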
Test [13] is described as follows: A CellTox Green Cytotoxicity Assay to monitor cytotoxicity in HEK293 cells - 40 hour (AID 1224871). Further: nearly all actives have a fitted effect of over 45% in size. Further: potency means the concentration at half of the fitted maximal effect. The procedure, abridged: as §2
The nature of test [14]: qHTS RealTime-Glo MT Cell Viability Assay in HEK293 cells - 16 hour (AID 1224872). Further: nearly all actives have a fitted effect of over 50% in size. Further: potency means the concentration at half of the fitted maximal effect. The essentials:
as §1

Test [15] can be described thus: qHTS RealTime-Glo MT Cell Viability Assay in HepG2 cells - 8 hour (AID 1224873). Further: nearly all actives have a fitted effect of over 55% in size. The procedure, abridged:
as §3

The nature of test [16]: qHTS RealTime-Glo MT Cell Viability Assay in HEK293 cells - 40 hour (AID 1224874). Further: nearly all actives have a fitted effect of over 50% in size. Further: potency means the concentration at half of the fitted maximal effect. To be noted: RealTime-Glo luminescence; max response: active compounds read low. The essentials:
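600 cells/well were plated with the nonlytic NanoLuc/prosubstrate reagent, pre-incubated 5 h, then given 23 nL of compound in DMSO. Incubation at 37 C for 40 h, with luminescence from viable-cell-reduced substrate read repeatedly from 0 h.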

Test [17] is described as follows: A CellTox Green Cytotoxicity Assay to monitor cytotoxicity in HEK293 cells - 24 hour (AID 1224875). Further: nearly all actives have a fitted effect of over 45% in size. Further: potency means the concentration at half of the fitted maximal effect. The essentials: as §2
The nature of test [18]: A CellTox Green Cytotoxicity Assay to monitor cytotoxicity in HepG2 cells - 16 hour (AID 1224876). Further: nearly all actives have a fitted effect of over 45% in size. Further: potency means the concentration at half of the fitted maximal effect. The essentials:
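HepG2 cells, 600/well, preincubated 5 h with CellTox Green dye, then exposed to Tox21 compounds in DMSO at 37 C for up to 40 h. Dead-cell DNA fluorescence read at the indicated time point.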

The nature of test [19]: qHTS assay to identify small molecule agonists of H2AX - cell viability counter screen (AID 1224847; calls by dose curve; further: nearly all actives have a fitted effect of over 30% in size; further: potency means the concentration at half of the fitted maximal effect). The essentials:
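CHO-K1 cells plated overnight at 37C, then exposed 3 h at 37C to compounds at 15 concentrations (0.76% DMSO final). Viability by CellTiter-Glo luminescence after 30 min at room temperature.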

A short description of test [20]: qHTS assay to identify small molecule agonists of the estrogen related receptor signaling pathway with the pleiotropic PPARgamma coactivator (PGC) from Tox21 10K library (AID 1224842). Further: nearly all actives have a fitted effect of over 15% in size. The essentials: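 PGC/ERR reporter cell line, 2,000 cells per well, incubated 6 h at 37 C before 23 nL compound in DMSO was added. After 18 h at 37 C, One-Glo luminescence read following 30 min at room temperature.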

A number with no mark means an inactive call. Inconclusive results are not listed. Activity calls are given as the source filed them. Unless noted, the call rests on the fitted dose curve; in most records, active means well fitted curve in the direction sought with a large enough effect in the repeat runs; inconclusive means weak or mixed curves; inactive means no such curve, though single readings can be large; an effect the other way counts as inactive or inconclusive.
On the % scale 0 is the no-effect control and ±100 the full control effect.

Thyrotropin receptor (Homo sapiens), sequence (P16473 whole entry, looked up): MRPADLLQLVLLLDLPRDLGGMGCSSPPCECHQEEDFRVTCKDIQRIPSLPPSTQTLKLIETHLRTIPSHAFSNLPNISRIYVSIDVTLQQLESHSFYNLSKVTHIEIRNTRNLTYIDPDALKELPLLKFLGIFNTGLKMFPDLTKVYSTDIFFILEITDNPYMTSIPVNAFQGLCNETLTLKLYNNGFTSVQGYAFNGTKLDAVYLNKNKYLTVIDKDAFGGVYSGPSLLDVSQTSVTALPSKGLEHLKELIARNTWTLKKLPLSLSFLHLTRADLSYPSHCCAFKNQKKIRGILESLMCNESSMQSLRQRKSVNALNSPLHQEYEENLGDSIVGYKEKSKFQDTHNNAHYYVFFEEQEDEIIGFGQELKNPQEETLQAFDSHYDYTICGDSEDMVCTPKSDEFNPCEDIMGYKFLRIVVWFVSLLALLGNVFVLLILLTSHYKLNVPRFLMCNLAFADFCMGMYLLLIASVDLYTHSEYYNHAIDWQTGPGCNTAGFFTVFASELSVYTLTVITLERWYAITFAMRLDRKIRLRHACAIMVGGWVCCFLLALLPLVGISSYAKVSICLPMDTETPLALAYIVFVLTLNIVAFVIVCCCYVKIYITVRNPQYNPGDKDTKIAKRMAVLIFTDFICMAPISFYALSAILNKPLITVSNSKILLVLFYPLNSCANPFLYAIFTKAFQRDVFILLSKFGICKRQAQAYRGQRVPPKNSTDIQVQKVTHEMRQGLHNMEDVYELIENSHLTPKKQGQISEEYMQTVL

With `CCN(CCC#N)c1ccc(N=Nc2ccc([N+](=O)[O-])cc2)cc1`, the Potency result in test [1], in [2], in test [3], in test [4], in test [5] and in [6] was “inactive” in each case. Further, the Potency entry in [7], in test [9], in test [10], in test [11], in [12] and in [13] was “inactive” throughout. Further, the Potency result in test [14], in [15], in test [17] and in test [18] was “inactive” in each case. The activity change, positive = activation in test [8] was 15.7% (active). In addition, the max response in test [16] was 0.454%.
For the compound `CN(C[C@@H](CC[N+]12CCC(C3CCCCC3)(CC1)CC2)c1ccc(Cl)c(Cl)c1)C(=O)c1cc(C(F)(F)F)cc(C(F)(F)F)c1`, the Potency was 30.6 µM (active) in test [1]; 19.5 µM (active) in [4]; 50.5 µM (active) in test [19]; 27.3 µM (active) in test [7]; 21.9 µM (active) in [9]; 2.19 µM (active) in [10]. For the same compound, the Potency in test [12] was 21.9 µM (active); in [13] it was 27.5 µM (active); in [16], 2.19 µM (active); in [17], 24.5 µM (active); in test [18], 24.5 µM (active). Also, the Potency entry in test [2], in test [5] and in test [11] was “inactive” in each case. The activity change, positive = activation in [8] is -78.4%.
As for `CCc1cccc(CC)c1`, the Potency entry in [1], in test [20], in [4], in [5], in test [6] and in [19] was “inactive” throughout. Also, the Potency result in test [7], in test [9], in [11], in [12], in test [13] and in test [14] was “inactive” throughout. Besides, the Potency result in test [17] and in [18] was “inactive” throughout. Also, the activity change, positive = activation in test [8] was -2.59%. The max response in [16] is 23.9%.
As to `Oc1ccc(Cl)cc1C1CCCC1`, the Potency result in test [1], in test [2], in test [20], in test [5], in test [7] and in [9] was “inactive” each time. In addition, the Potency entry in test [11], in [12] and in [15] was “inactive” in each case. In addition, the Potency is 56.6 µM (active) in test [19]; 49 µM (active) in test [13]; 24.5 µM (active) in test [14]; 54.9 µM (active) in test [17]; 54.9 µM (active) in test [18]. In [16], the max response was -29.3%.
With `CCc1c(C)cc(N)c(CC)c1N`, the Potency result in test [1], in [20], in test [3], in test [4], in [5] and in [6] was “inactive” each time. Also, the Potency result in test [19], in test [7], in test [9], in test [10], in test [11] and in [12] was “inactive” each time. Also, the Potency entry in [13], in test [14], in test [15], in test [17] and in test [18] was “inactive” throughout. Besides, in [8], the activity change, positive = activation is -1.89%. The max response in test [16] is 1.8%.
In the case of `Oc1ccc2c(c1)CCC2`, the Potency entry in test [1], in test [2], in test [20], in [4], in test [5] and in [6] was “inactive” throughout. Also, the Potency result in test [19], in [7], in test [9], in test [10], in [11] and in test [12] was “inactive” in each case. The Potency entry in [13], in [14], in test [15], in [17] and in [18] was “inactive” each time. Moreover, the activity change, positive = activation in test [8] was 7.55%. In test [16], the max response is -3.07%.
Consider `CCN(CC)c1ccc(C=O)c(O)c1`, for which the Potency result in test [1], in test [20], in test [3], in test [4], in test [5] and in test [6] was “inactive” throughout. Also, the Potency entry in [19], in [9], in test [10], in test [11], in test [12] and in test [14] was “inactive” in each case. Besides, the Potency result in [15], in [17] and in test [18] was “inactive” each time. The activity change, positive = activation in [8] was -16.4%. For the same compound, the max response in test [16] is -15%.
